Source: PubChem BioAssay (National Center for Advancing Translational Sciences (NCATS))
12-LOX inh – ALOX12 (human) lipoxygenase inhibition; P18054; purified 12hLO, xylenol orange hydroperoxide absorbance; Potency, µM (doses to about 108 µM), inactives show at the highest dose activity change, negative = inhibition, actives largely listed as inhibitors; 580,000 compounds, 1.1% hits; AID 1671190; also: % is scaled to controls: 0 for no effect and ±100 for the full control effect
Target sequence (P18054 whole entry, looked up): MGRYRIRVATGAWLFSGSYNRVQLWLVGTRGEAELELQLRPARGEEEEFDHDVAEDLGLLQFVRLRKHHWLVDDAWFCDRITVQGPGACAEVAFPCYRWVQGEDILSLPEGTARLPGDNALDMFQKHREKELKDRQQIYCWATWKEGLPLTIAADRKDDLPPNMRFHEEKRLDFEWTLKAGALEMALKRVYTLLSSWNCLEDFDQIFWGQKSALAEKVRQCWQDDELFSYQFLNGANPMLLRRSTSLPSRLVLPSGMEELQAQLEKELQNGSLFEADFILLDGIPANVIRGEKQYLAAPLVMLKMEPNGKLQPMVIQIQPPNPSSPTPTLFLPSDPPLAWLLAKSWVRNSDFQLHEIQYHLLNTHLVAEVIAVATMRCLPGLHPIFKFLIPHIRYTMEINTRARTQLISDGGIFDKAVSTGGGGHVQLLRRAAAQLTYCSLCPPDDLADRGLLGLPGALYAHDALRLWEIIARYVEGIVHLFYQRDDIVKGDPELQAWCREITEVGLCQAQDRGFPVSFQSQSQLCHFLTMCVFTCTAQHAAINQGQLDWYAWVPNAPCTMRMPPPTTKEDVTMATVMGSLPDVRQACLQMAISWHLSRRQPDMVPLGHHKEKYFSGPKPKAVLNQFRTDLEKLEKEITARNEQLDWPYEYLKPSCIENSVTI
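Purified human 12hLO (150 nM final) in 25 mM Hepes, 0.01% Triton X-100, pH 7.0 was preincubated 15 min at room temperature with compound. Then 40 uM arachidonic acid was added, 30 min. Hydroperoxide was read by Fe-XO absorbance ratio 573/405 nm.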
KB-V1 cytotox – KB-V1 MDR subline cytotoxicity | KB-V1 MDR cells viability, CellTiter-Glo, 72 h | Potency, µM (series often up to 46.1 µM), usual class: cytotoxic | 400,000 compounds, 3.4% hits | AID 1347076; also: % is scaled to controls: 0 for no effect and ±100 for the full control effect; nearly all actives have a fitted effect of over 60% in size
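Drug-selected KB-V1 cells, grown in DMEM lacking phenol red with 10% FBS, receive compound titrations; after three days at 37 degrees C, surviving cell ATP is quantified by CellTiter-Glo luminescence and responses normalized and curve-fitted.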
PINK1 expr mod – changes PINK1 expression; PINK1 immunofluorescence, high-content cytometry, 24 h; Potency, µM (titrated, usually from 76.6 µM), inactives show at the top dose activation (PINK1 increase), usual class: activators; 410,000 compounds, 0.2% hits; active = well fitted activation curve with a large enough effect; inconclusive = small, poorly fitted or top-dose-only effect; cell line not stated here; also: % of control where 0% means no effect; nearly all actives have a fitted effect of over 65% in size
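Stable cell line treated 24 h with compounds at 5 concentrations (CCCP controls), then fixed and immunostained for PINK1 plus nuclear and cell stains; PINK1 immunofluorescence quantified by laser-scanning microplate cytometry.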
MCF10A rerep – induces DNA re-replication in MCF 10a normal breast cells; Potency, µM (doses to about 46.1 µM), inactives show top-dose activity, positive = re-replication, actives largely listed as activators; AID 624296; MCF 10A DNA re-replication, Hoechst nuclear intensity, 48 h; 350,000 compounds, 2.9% hits; also: % of control where 0% means no effect; nearly all actives have a fitted effect of over 50% in size
SW480 rerep – induces DNA re-replication in SW480 colon adenocarcinoma cells; SW480 DNA re-replication, Hoechst DNA content imaging, 48 h; Potency, µM (highest dose often 46.1 µM), for inactives: top-dose re-replication activation, usual class: activators; 340,000 compounds, 1.8% hits; AID 624297; also: % of control where 0% means no effect; nearly all actives have a fitted effect of over 55% in size
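Per well, 250 cells were exposed to pinned compound for 48 hr. Nuclear DNA was visualised with Hoechst (40 min, 37 C) and total object intensity recorded by fluorescence scanning.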
KB-3-1 tox – KB-3-1 parental cell cytotoxicity. Potency, µM (top dose mostly 46.1 µM), most hits filed as cytotoxic. AID 1347075. 400,000 compounds, 1.4% hits. KB-3-1 viability, CellTiter-Glo ATP luminescence, 72 h; also: % is scaled to controls: 0 for no effect and ±100 for the full control effect; nearly all actives have a fitted effect of over 60% in size
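72 h, 37 °C compound treatment of KB-3-1 parental cells; CellTiter-Glo added, 10 min, luminescence read. Data corrected against DMSO-only plates and normalized before curve fitting.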
Starred values were filed as active, the others as inactive; i = inactive; ? = inconclusive; . = no result given; [ ] = another dose, or the depositor's remark. The list is not random: actives were taken first. Their share in the collection is about 5.8%. Unless noted, calls follow the shape of the dose curve; as a rule, active = well fitted curve in the direction sought with a large enough effect; inconclusive = small, poorly fitted or top-dose-only effect, or another doubt; inactive = no such curve, though single readings can be large; an effect the other way counts as inactive or inconclusive. Potency is read from the fitted curve at half-maximal effect.

SMILES | 12-LOX inh | KB-V1 cytotox | PINK1 expr mod | MCF10A rerep | SW480 rerep | KB-3-1 tox
Cc1ccc(NC(=O)C2(Cc3ccccc3)CCCCC(=O)N2)cc1 (configuration not stated) | -2.9% | . | . | . | . | .
CCOC(=O)n1c(=O)n(C)c2ccc(Cl)cc21 | 1.7% | 8.2µM* | -1.9% | -9.6% | -1.3% | ?
CC(C)Oc1ccc(C(=O)N2CCC3(CC2)C(=O)N(C)c2ccccc23)cc1 | 22.6% | . | . | . | . | .
CCCCc1cc(=O)oc2cc(OCC(=O)NCc3ccncc3)ccc12 | 6.1% | . | . | . | . | .
C=CCNC(=S)NC(C)c1ccccc1 (configuration not stated) | -14.1% | . | . | . | . | .
Cc1c(C(O)CN2CCN(Cc3ccc4c(c3)OCO4)CC2)c2ccccc2n1C (configuration not stated) | 44.7µM* | i | -6.3%[38.3 µM] | 19.2% | ? | i
O=C(NCCN1CCOCC1)c1cc(Cl)ccc1Cl | 0.0% | i | 0.8% | -1.9% | -11.5% | i
COc1ccc(-c2coc3cc4oc(=O)cc(C)c4cc23)cc1F | -14.7% | ? | 2.9%[38.3 µM] | 5.17µM* | ? | i
Cc1c(Cl)cccc1NC(=O)c1noc2c1CCCCC2 | -3.2% | . | . | . | . | .
CN(CCO)C(=O)c1nc(-c2ccc3cc[nH]c3c2)no1 | -4.7% | . | . | . | . | .
CCC1(C)CC2(CCCN(CCC(=O)c3ccccc3)C2)CCO1 (configuration not stated) | -5.4% | i | -0.5% | 20.6µM* | 10.9% | i
CCCOc1ccc(C(=O)Nc2nc(C)c(Cc3ccc4c(c3)OCO4)s2)cc1 | ? | i | -1.8% | ? | ? | ?
Nc1cc(S(=O)(=O)Nc2ccc(Cl)cc2)ccc1N1CCOCC1 | 44.7µM* | ? | -1.0% | ? | 3.8% | 23.1µM*
Cc1nc2scc(-c3ccccc3)c2c(=O)n1N=C1C=CC(=O)C=C1 | 2.82µM* | ? | 2.4% | ? | ? | i
Cc1ccccc1CCNC(=O)c1cccc2ncccc12 | 49.4% | . | . | . | . | .
Cc1ccc(NC(=O)/C=C/C(=O)O)c([N+](=O)[O-])c1 | -21.4% | i | 1.0% | -4.1% | 1.3% | i
Cc1ccnc(NC(=O)c2nccnc2N)c1 | -80.6% | . | . | . | . | .
CC(C)(CNC(=S)NCCc1ccccc1)CNC(=S)NCCc1ccccc1 | 20µM* | i | ? | 23.1µM* | ? | ?
COc1ccc(CCNC(=O)/C=C/c2ccc(S(=O)(=O)N3CCOCC3)cc2)cc1 | 6.5% | i | 2.5% | 7.9% | 4.11µM* | i
Cc1ccccc1NC(=O)C(=Cc1ccc(C(=O)O)cc1)C(=O)Nc1ccccc1C | -12.1% | ? | -2.3% | 13µM* | ? | ?
COc1ccc(-c2c(-c3ccc(OCCN4CCC(C)CC4)cc3O)n[nH]c2C)cc1 | -10.0% | . | . | . | . | .
Cc1ccc(-n2nnnc2SCC(=O)NCCC2=CCCCC2)c(C)c1 | -4.2% | 20.6µM* | -2.8% | 11.0% | 2.3% | i
O=[N+]([O-])c1ccc(/C=N/Nc2ccc(S(=O)(=O)Nc3cccc(Cl)c3)cc2[N+](=O)[O-])cc1 | 14.2% | . | . | . | . | .
NC(=O)C1CCCN(C(=O)NC2CCCCC2)C1 (configuration not stated) | 14.2% | i | -0.9% | 0.8% | 3.0% | i
Clc1ccccc1OCCCn1ccnc1 | 0.355µM* | i | -0.2% | 28.3% | ? | i
SMILES | 12-LOX inh | KB-V1 cytotox | PINK1 expr mod | MCF10A rerep | SW480 rerep | KB-3-1 tox
Cc1ccc(C2=NN(C(=O)CCl)C(c3ccco3)C2)o1 (configuration not stated) | ? | ? | 0.4% | 20.6µM* | ? | ?
COC(=O)[C@@]1(Cc2ccc(F)cc2)[C@H]2c3cc(C(=O)N4CCCC4)n(Cc4ccc(C(F)(F)F)nc4)c3C[C@H]2CN1C(=O)c1ccccc1 | 10.3% | i | 2.2% | 86.9% | 16.4µM* | ?
Cc1cccc(Cc2cnc(NC(=O)c3cc(=O)c4cc(C)ccc4o3)s2)c1 | 39.3% | . | . | . | . | .
C[C@@H]1CCC(=O)N(CC[C@H](Sc2ccc(Br)cc2)c2ccccc2)CC1 | ? | ? | -0.1% | -32.6% | 16.4% | ?
CCOC(=O)N1CCN(C(=O)c2cc(-c3cccs3)nc3ccccc23)CC1 | 27.0% | . | . | . | . | .
CCn1c(/C=C/c2cccc([N+](=O)[O-])c2)nc2ccccc2c1=O | -0.4% | 20.6µM* | 3.4% | 15.1% | 2.8% | ?
Cc1nn(C)c(Cl)c1NC(=O)OCc1ccc(Cl)cc1Cl | -9.0% | 2.59µM* | 6.8% | ? | 1.8% | 4.11µM*
CCCCc1ccc(NC(=S)NCc2cccnc2)cc1 | -6.3% | 14.6µM* | 0.9% | ? | -16.8% | ?
CC1Cc2nc(SCC(=O)N3CCc4ccccc43)n(C)c(=O)c2S1 (configuration not stated) | -12.6% | 2.59µM* | 1.2% | 6.9% | -3.8% | i
CCc1ccc2oc(-c3ccc(CN)cc3)nc2c1 | -27.6% | . | . | . | . | .
COc1ccc(-c2c(C#N)c(N)nc(Sc3ccc(Cl)cc3)c2C#N)cc1 | ? | i | 7.9% | ? | ? | i
CCOC(=O)c1nn(-c2ccccc2C)c(=O)c2c(N)scc12 | ? | i | 28.6% | 2.6% | 7.5% | i
O=C(CN(C1CCCCC1)S(=O)(=O)c1ccc(F)cc1)NCC1CCCO1 (configuration not stated) | -8.0% | ? | -1.1% | ? | 1.16µM* | 4.61µM*
CCN(CC)S(=O)(=O)c1cc([N+](=O)[O-])ccc1NNC(=O)Nc1ccc(Cl)c(Cl)c1 | ? | ? | 14.1µM* | ? | 26.7% | 5.8µM*
COCCNc1nc(Nc2ccc(C)cc2C)c2sccc2n1 | 2.9% | 5.17µM* | 1.5% | . | . | 5.17µM*
CCCCOC(=O)/C=C/c1ccc(OC(=O)OC)c(OC(=O)OC)c1 | ? | i | 0.7% | 14.6µM* | ? | ?
COc1cccc(C(C(=O)NCc2ccccc2)N2CCN(c3cccc(C)c3C)CC2)c1OC (configuration not stated) | 3.4% | 16.4µM* | . | . | . | ?
COc1ccccc1CCNC(=O)CSc1nc(Cl)nc2nc[nH]c12 | 3.5% | . | . | . | . | .
CN1CCN(c2nc(-c3ccc(C(C)(C)C)cc3)nc3ccccc23)CC1 | 31.6µM* | i | -0.1% | 8.5% | ? | i
Cc1cnc(NC(=O)C(C)N2CCN(C)CC2)s1 (configuration not stated) | 2.51µM* | i | 0.7% | -1.7% | -4.3% | i
CC(C)(C)OC(=O)CNC(=O)c1[nH]cnc1C(=O)NCCCCCNC(=O)OC(C)(C)C | 9.9% | i | 0.6% | 2.0% | -26.4% | i
Cc1cc(Br)ccc1OCCn1ccnc1 | -0.2% | 16.4µM* | -1.3% | 9.2% | 1.7% | i
CCOC(=O)CSc1nc2c(sc3ccccc32)c(=O)n1CCCN1CCOCC1 | -7.0% | 14.6µM* | 0.1% | 4.8% | -9.2% | i
CCCCCc1ccc(-c2ccc(C3CCC(CCC)C(C)C3)cc2)nc1 (configuration not stated) | 10.8% | . | . | . | . | .
